Test results from PubChem BioAssay AID1159580 (chemical genetic matrix, 2015).
Hit rate of the full screen: of about 5,500 compounds, about 2,000 (36%) were called active. Not shown: some 18% with an inconclusive outcome. No stated cut-off is given here; in the data, active means normalized growth mostly below about 0.91 (no sharp cut-off); inconclusive means no clear call, values can overlap the other calls; inactive means mostly above about 0.92. Some of the results follow.

Experiment: chemical genetic growth profiling, strain panel (AID 1159580);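 further: tested at 20 µM; growth read once vehicle control cultures reached saturation at 30 °C; 1 = growth at the plate median or of vehicle wells; lower values mean less growth of the strain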
Details: growth OD

Measured: normalized growth

COc1c(Br)cc([N+](=O)[O-])c(OC)c1C(N)=O
inactive: S. cerevisiae deletion strains, locus YBR229C, strain ROT2, active compounds read low 1.03 | S. cerevisiae deletion strains, locus YCL061C, strain MRC1, active compounds read low 1.01 | S. cerevisiae deletion strains, locus YDL101C, strain DUN1, active compounds read low 1.03 | S. cerevisiae deletion strains, locus YDL134C, strain PPH21, active compounds read low 1.01 | S. cerevisiae deletion strains, locus YDR150W, strain NUM1, active compounds read low 0.986 | S. cerevisiae deletion strains, locus YEL061C, strain CIN8, active compounds read low 1.02 | S. cerevisiae deletion strains, locus YGR078C, strain PAC10, active compounds read low 1.02 | S. cerevisiae deletion strains, locus YHR030C, strain SLT2, active compounds read low 1.07 | S. cerevisiae deletion strains, locus YHR087W, strain rtc3, active compounds read low 1.01 | S. cerevisiae deletion strains, locus YJL187C, strain SWE1, active compounds read low 1 | S. cerevisiae deletion strains, locus YJR043C, strain POL32, active compounds read low 1.04 | S. cerevisiae deletion strains, locus YJR075W, strain HOC1, active compounds read low 1.01 | S. cerevisiae deletion strains, locus YLR039C, strain RIC1, active compounds read low 1.02 | S. cerevisiae deletion strains, locus YLR058C, strain SHM2 (second series), active compounds read low 1.01 | S. cerevisiae deletion strains, locus YLR085C, strain ARP6, active compounds read low 1.02 | S. cerevisiae deletion strains, locus YLR262C, strain YPT6, active compounds read low 1.01 | S. cerevisiae deletion strains, locus YML094W, strain GIM5, active compounds read low 1 | S. cerevisiae deletion strains, locus YMR219W, strain ESC1, active compounds read low 1.03 | S. cerevisiae deletion strains, locus YMR263W, strain SAP30, active compounds read low 0.946 | S. cerevisiae deletion strains, locus YNL153C, strain GIM3, active compounds read low 1.02 | S. cerevisiae deletion strains, locus YNL298W, strain CLA4 (second series), active compounds read low 1.01 | S. cerevisiae deletion strains, locus YNL322C, strain KRE1, active compounds read low 1.02 | S. cerevisiae deletion strains, locus YNR030W, strain Alg12, active compounds read low 1.03 | S. cerevisiae deletion strains, locus YPL055C, strain LGE1, active compounds read low 0.928 | S. cerevisiae deletion strains, locus YPL241C, strain CIN2, active compounds read low 1.02 | S. cerevisiae deletion strains, locus YPR135W, strain CTF4, active compounds read low 1.1 | S. cerevisiae strains, strain wild type, active compounds read low 1.03
